Experimental data taken from PubChem BioAssay (EPA / NIEHS).
Records with an inconclusive call do not appear. Calls of active or inactive are those of the source. The calls were made as follows, unless noted: active = hit-call score of the fitted dose curve at least 0.9, where 1 is the maximum; inactive = score below 0.9.

Assays:
[1] = BSK_LPS_PGE2: BioMAP Diversity Plus: LPS Assay for Prostaglandin E2 (PGE2) Biomarker Activity (AID 2283082); settings: primary human HUVEC with PBMC; actives raise or lower the signal;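 as to AC50: secreted prostaglandin E2 measured by ELISA in LPS-stimulated co-culture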
Method in brief: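 Endpoint derived from bidirectional curve fitting versus DMSO of ELISA-measured PGE2 in LPS-stimulated human primary vascular co-culture (HUVEC with PBMC) harvested at 24 h.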

[2] = read-out: Macrophage colony-stimulating factor (MCSF), CSF1 (gene 1435); assay: BSK_LPS_MCSF: BioMAP Diversity Plus: LPS Assay for Macrophage colony-stimulating factor (MCSF) Biomarker Activity (AID 2283083); settings: primary human HUVEC with PBMC; actives raise or lower the signal
Method in brief: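 HUVEC–PBMC co-culture, M-CSF measured by ELISA 24 h after chemical dosing. Fitted in both directions relative to DMSO as negative control; overt cytotoxicity assessed by SRB total-protein staining in parallel cultures.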

[3] = read-out: Tissue Factor, F3 (gene 2152); assay: BSK_LPS_TissueFactor: BioMAP Diversity Plus: LPS Assay for Tissue Factor Biomarker Activity (AID 2283084); settings: primary human HUVEC with PBMC; actives raise or lower the signal
Method in brief: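 Human umbilical vein endothelial cells co-cultured with PBMC were dosed with compound. Cell-surface CD142 was measured by ELISA 24 h later. Activity was fitted bidirectionally against DMSO, with SRB total-protein staining in parallel cultures for cytotoxicity.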

[4] = read-out: Tumor necrosis factor (Homo sapiens) (UniProt P01375); assay: BSK_LPS_TNFa: BioMAP Diversity Plus: LPS Assay for Tumour Necrosis Factor alpha (TNFa) Biomarker Activity (AID 2283085); settings: primary human HUVEC with PBMC; actives raise or lower the signal
Method in brief: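 Primary human vascular co-culture of HUVEC and PBMC; TNFa ELISA 24 h after treatment, analysed as increase or decrease relative to DMSO control.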

[5] = read-out: Vascular cell adhesion molecule 1 (VCAM1), VCAM1 (gene 7412); assay: BSK_LPS_VCAM1: BioMAP Diversity Plus: LPS Assay for Vascular cell adhesion molecule 1 (VCAM1) Biomarker Activity (AID 2283086); settings: primary human HUVEC with PBMC; actives raise or lower the signal
Method in brief: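 Primary human vascular co-culture (umbilical vein endothelium plus PBMC) stimulated with LPS received chemical; 24 h later VCAM-1 was read by ELISA. Overt cytotoxicity was assessed by sulforhodamine B staining of parallel cultures at the same time point.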

[6] = read-out: CD38, CD38 (gene 952); assay: BSK_SAg_CD38: BioMAP Diversity Plus: SAg Assay for CD38 Biomarker Activity (AID 2283087); settings: primary human HUVEC with PBMC; actives raise or lower the signal
Method in brief: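 Fluorescence ELISA of cell-surface CD38 served as the read-out, with either increase or decrease fitted against DMSO controls. Cells were a human umbilical vein endothelium plus PBMC co-culture under SEB/TSST-1 stimulation, measured 24 h after dosing.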

[7] = read-out: CD40, CD40 (gene 958); assay: BSK_SAg_CD40: BioMAP Diversity Plus: SAg Assay for CD40 Biomarker Activity (AID 2283088); settings: primary human HUVEC with PBMC; actives raise or lower the signal
Method in brief: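 HUVEC plus PBMC co-culture, superantigen-activated, with CD40 read by ELISA 24 h after dosing. Curves fitted in both directions against DMSO. Overt cytotoxicity checked by parallel SRB total-protein staining.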

[8] = read-out: Monocyte Chemoattractant Protein-1 (MCP1), CCL2 (gene 6347); assay: BSK_SAg_MCP1: BioMAP Diversity Plus: SAg Assay for Monocyte Chemoattractant Protein-1 (MCP1) Biomarker Activity (AID 2283090); settings: primary human HUVEC with PBMC; actives raise or lower the signal
Method in brief: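 MCP-1 levels in the endothelial–PBMC SAg co-culture were quantified by ELISA at 24 h post-dosing; both increases and decreases versus DMSO scored. Cytotoxicity monitored by SRB total protein in parallel cultures.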

[9] = read-out: E-selectin (Homo sapiens) (UniProt P16581); assay: BSK_SAg_Eselectin: BioMAP Diversity Plus: SAg Assay for Eselectin Biomarker Activity (AID 2283091); settings: primary human HUVEC with PBMC; actives raise or lower the signal
Method in brief: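 Human umbilical vein endothelial cells co-cultured with peripheral blood mononuclear cells, SAg system. E-selectin is measured by ELISA 24 h after dosing and fitted bidirectionally against DMSO. Cytotoxicity is checked by SRB staining of parallel cultures.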

[10] = read-out: Monokine induced gamma interferon (MIG), CXCL9 (gene 4283); assay: BSK_SAg_MIG: BioMAP Diversity Plus: SAg Assay for Monokine induced gamma interferon (MIG) Biomarker Activity (AID 2283092); settings: primary human HUVEC with PBMC; actives raise or lower the signal
Method in brief: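 Endothelial cells and PBMC were co-cultured, exposed to test chemicals, and sampled 24 h later. MIG was measured by ELISA, and responses were fitted in both directions relative to DMSO.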

[11] = BSK_SAg_PBMCCytotoxicity: PBMC Cytotoxicity Assessment in the BioMAP Diversity Plus: SAg Assay (AID 2283093); settings: primary human HUVEC with PBMC;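 also: PBMC viability measured as Alamar Blue reduction fluorescence at 546/580 nm; fitted both ways against DMSO so a hit may be loss or gain of signal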
Method in brief: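 HUVEC/PBMC co-culture; PBMC exposed to chemical 1 h before SEB and TSST-1 activation (20 ng/mL each), incubated 90 h, then Alamar Blue 6 h, fluorescence 546/580 nm. Bidirectional fit versus DMSO baseline.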

[12] = read-out: Interleukin-8 (IL8), CXCL8 (gene 3576); assay: BSK_SAg_IL8: BioMAP Diversity Plus: SAg Assay for Interleukin-8 (IL8) Biomarker Activity (AID 2283094); settings: primary human HUVEC with PBMC; actives raise or lower the signal
Method in brief: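 In this co-culture of human umbilical vein endothelium with peripheral blood mononuclear cells, IL-8 is assayed by ELISA at 24 h. DMSO serves as baseline for bidirectional curve fitting.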

[13] = BSK_SAg_Proliferation: Cell Proliferation Assessment in the BioMAP Diversity Plus: SAg Assay (AID 2283095); settings: primary human HUVEC with PBMC;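 also: relative cell number as total protein by SRB absorbance in sub-confluent culture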
Method in brief: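 Readout is SRB-stained protein (560 nm) in a primary human HUVEC and PBMC co-culture; sub-confluent cultures are read at 96 h. Activity is fitted bidirectionally using DMSO as baseline.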

[14] = BSK_SAg_SRB: Viability Assessment in the BioMAP Diversity Plus: SAg Assay (AID 2283096); settings: primary human HUVEC with PBMC;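 also: cells read one day after compound addition; hits may be either gain or loss of signal compared with DMSO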
Method in brief: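 Human umbilical vein endothelial cells co-cultured with PBMC, read 24 h after compound dosing. Total protein measured by sulforhodamine B staining (0.1% SRB after 10% TCA fixation, absorbance 560 nm); bidirectional fit versus DMSO baseline.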

[15] = target: human CYP19A1, CYP19A1 (gene 1588) (UniProt P11511); assay: NVS_ADME_hCYP19A1: NovaScreen (NVS) CYP450-related Enzyme Activity (ADME) Assay for human CYP19A1 (AID 2283098; active = hit-call score of the fitted dose curve at least 0.9, where 1 is the maximum)
Chain of human CYP19A1, CYP19A1 (gene 1588) (P11511 whole entry, looked up): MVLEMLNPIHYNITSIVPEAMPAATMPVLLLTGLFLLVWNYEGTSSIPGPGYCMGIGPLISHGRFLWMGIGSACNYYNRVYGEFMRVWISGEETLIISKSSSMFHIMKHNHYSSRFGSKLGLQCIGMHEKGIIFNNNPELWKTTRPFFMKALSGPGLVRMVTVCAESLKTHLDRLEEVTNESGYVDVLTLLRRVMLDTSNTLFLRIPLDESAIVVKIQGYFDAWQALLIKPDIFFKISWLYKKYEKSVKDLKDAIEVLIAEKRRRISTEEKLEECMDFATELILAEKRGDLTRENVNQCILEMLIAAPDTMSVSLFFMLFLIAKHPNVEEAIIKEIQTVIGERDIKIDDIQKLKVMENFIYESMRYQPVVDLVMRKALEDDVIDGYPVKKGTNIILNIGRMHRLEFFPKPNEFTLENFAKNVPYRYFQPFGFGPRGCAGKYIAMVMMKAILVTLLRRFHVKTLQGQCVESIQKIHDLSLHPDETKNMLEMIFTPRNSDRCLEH
Method in brief: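 Recombinant enzyme in a cell-free format, read 0.5 h after dosing by fluorescence from a fluorogenic substrate. Loss of signal was fitted against acetonitrile as baseline. Primary screen in duplicate at 10 uM, actives then tested in concentration series.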

[16] = read-out: CD69, CD69 (gene 969); assay: BSK_SAg_CD69: BioMAP Diversity Plus: SAg Assay for CD69 Biomarker Activity (AID 2283089); settings: primary human HUVEC with PBMC; actives raise or lower the signal
Method in brief: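 Primary human vascular co-culture (umbilical vein endothelium with peripheral blood mononuclear cells) exposed to test chemical for 24 h. CD69 levels quantified by fluorescence ELISA; DMSO served as negative control for bidirectional fitting.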

Measured: AC50

Chain of Tumor necrosis factor (Homo sapiens) (P01375 whole entry, looked up): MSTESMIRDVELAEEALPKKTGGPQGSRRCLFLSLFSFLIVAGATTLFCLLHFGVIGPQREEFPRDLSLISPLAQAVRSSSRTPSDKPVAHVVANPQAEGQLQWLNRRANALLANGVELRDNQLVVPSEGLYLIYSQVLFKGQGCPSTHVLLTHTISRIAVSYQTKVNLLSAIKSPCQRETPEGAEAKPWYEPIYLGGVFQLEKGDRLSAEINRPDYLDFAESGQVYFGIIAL
Chain of E-selectin (Homo sapiens) (P16581 whole entry, looked up): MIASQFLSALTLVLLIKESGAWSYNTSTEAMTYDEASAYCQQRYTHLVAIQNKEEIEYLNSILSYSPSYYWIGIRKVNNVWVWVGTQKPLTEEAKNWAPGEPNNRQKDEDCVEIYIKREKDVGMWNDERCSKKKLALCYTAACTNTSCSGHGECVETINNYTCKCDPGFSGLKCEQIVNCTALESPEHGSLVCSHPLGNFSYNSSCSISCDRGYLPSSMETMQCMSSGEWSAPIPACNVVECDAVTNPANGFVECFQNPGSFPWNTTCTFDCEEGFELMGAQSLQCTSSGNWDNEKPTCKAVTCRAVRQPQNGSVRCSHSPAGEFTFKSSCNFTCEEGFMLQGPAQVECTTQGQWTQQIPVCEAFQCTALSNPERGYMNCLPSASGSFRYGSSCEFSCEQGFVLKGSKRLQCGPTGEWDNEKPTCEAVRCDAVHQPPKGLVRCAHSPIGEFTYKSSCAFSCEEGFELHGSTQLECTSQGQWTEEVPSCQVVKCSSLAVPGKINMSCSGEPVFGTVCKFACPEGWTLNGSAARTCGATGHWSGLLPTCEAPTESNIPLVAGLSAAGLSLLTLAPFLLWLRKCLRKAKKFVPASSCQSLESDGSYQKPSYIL

CCOC(=O)CC(O)(CC(=O)OCC)C(=O)OCC
not listed: [15] | [16]
inactive: all other assays above

CC(C)(C)CC(C)(C)c1ccc(O)c(-n2nc3ccccc3n2)c1
not listed: [15] | [16]
inactive: all other assays above

CCCCC(CC)COC(=O)CCCCC(=O)OCC(CC)CCCC (configuration not stated)
active: [4] 3.97 µM
not listed: [15] | [16]
inactive: all other assays above

CCCCCCCC(=O)O
not listed: [15] | [16]
inactive: all other assays above

O=C(O)c1ccccc1C(c1ccc(O)cc1)c1ccc(O)cc1
not listed: [16]
inactive: all other assays above

O=c1c(-c2ccc(O)cc2)coc2cc(O)ccc12
active: [3] 26.5 µM | [5] 20 µM | [13] 20 µM
not listed: [1] | [15]
inactive: all other assays above

CC#C[C@]1(O)CC[C@H]2[C@@H]3CCC4=CC(=O)CCC4=C3[C@@H](c3ccc(N(C)C)cc3)C[C@@]21C
active: [2] 12.1 µM | [6] 36.6 µM | [7] 31.2 µM | [8] 31.7 µM | [9] 33.4 µM | [10] 35.5 µM | [13] 36.2 µM | [14] 31.7 µM
inactive: [1] | [3] | [4] | [11] | [12]

CC[C@H](C)[C@@H](C(=O)O)n1sc2ccccc2c1=O
active: [1] 32.2 µM | [4] 20 µM | [5] 26.5 µM
not listed: [15] | [16]
inactive: all other assays above
